From the supplement of paper PMC10849652
Of roughly 8,800 targets only a part is listed; those with a hit were picked by preference. About 0.5% of all pairs of compound and target were hits. A number with no mark means an inactive call.

Experiments:
Assay in all cases: log2 fold change, soluble protein after heating vs DMSO (PISA); higher = thermal stabilisation; K562 lysate, 10 uM; active = over 0.2 and 3.5 SD of the protein, either way, in both replicates (recomputed)
[1] = compound: CCCS(=O)(=O)Nc1ccc(F)c(C(=O)c2c[nH]c3ncc(-c4ccc(Cl)cc4)cc23)c1F [vemurafenib]
Summary of the method: (§1)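 A 30 min treatment with 10 μM compound was applied to crude K562 extract at 1 mg/mL protein in PBS pH 7.4 with 1 mM MgCl2. Heating for 3 min spanned 48°C-58°C, after which aliquots were pooled, adjusted to 0.5% NP-40 at 4°C and spun at 21,000xg for 90 min. TMTpro 16plex LC-MS/MS of the supernatant, with channel sums equalised, gave values recorded as log-two fold change in thermal stability against solvent controls, from duplicates.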

[2] = compound: CCCS(=O)(=O)Nc1ccc(F)c(C(=O)c2c[nH]c3ncc(Cl)cc23)c1F
Summary of the method: as §1

[3] = compound: CCN(CCCOc1ccc2c(Nc3cc(CC(=O)Nc4cccc(F)c4)[nH]n3)ncnc2c1)CCOP(=O)(O)O [barasertib]
Summary of the method: as §1

[4] = compound: CC[C@@H]1C(=O)N(C)c2cnc(Nc3ccc(C(=O)NC4CCN(C)CC4)cc3OC)nc2N1C1CCCC1
Summary of the method: as §1

[5] = compound: CC[C@@H]1C(=O)N(C)c2cnc(Nc3ccc(C(=O)N[C@H]4CC[C@H](N5CCN(CC6CC6)CC5)CC4)cc3OC)nc2N1C(C)C [volasertib]
Summary of the method: as §1

[6] = compound: CCn1c(C(=O)N(C2CC2)C2CC2)cc2c3c(ncn3C)c(Nc3cc(C)n(C)n3)nc21
Summary of the method: as §1

[7] = compound: CCn1cc(-c2ccnc3[nH]c(-c4cccc(CN(C)C)c4)cc23)c(-c2ccc(NC(=O)N(C)C)cc2)n1
Summary of the method: as §1

[8] = compound: CN1CCC(CNc2ccc3ncc(-c4cccc(OC(F)(F)F)c4)n3n2)CC1
Summary of the method: as §1

[9] = compound: CN1CCN(CCOc2cc(OC3CCOCC3)c3c(Nc4c(Cl)ccc5c4OCO5)ncnc3c2)CC1 [saracatinib]
Summary of the method: as §1

[10] = compound: CN1CCN(c2nc(C3=C(c4c[nH]c5ccccc45)C(=O)NC3=O)c3ccccc3n2)CC1 [sotrastaurin]
Summary of the method: as §1

INPP4A (UniProt Q96PE3)
log2 fold change [1]: -0.03 | log2 fold change [2]: 0.011 | log2 fold change [3]: 0.382 (active) | log2 fold change [4]: -0.017 | log2 fold change [5]: -0.034 | log2 fold change [6]: 0.031 | log2 fold change [7]: 0.021 | log2 fold change [8]: 0.015 | log2 fold change [9]: -0.025 | log2 fold change [10]: -0.008

HNRNPUL2 (UniProt Q1KMD3)
log2 fold change [1]: 0.024 | log2 fold change [2]: 0.017 | log2 fold change [3]: 0.038 | log2 fold change [4]: 0.005 | log2 fold change [5]: -0.009 | log2 fold change [6]: -0.012 | log2 fold change [7]: -0.029 | log2 fold change [8]: 0.008 | log2 fold change [9]: 0.029 | log2 fold change [10]: 0.04

HEATR3 (UniProt Q7Z4Q2)
log2 fold change [1]: 0.025 | log2 fold change [2]: 0.026 | log2 fold change [3]: 0.026 | log2 fold change [4]: -0.048 | log2 fold change [5]: -0.028 | log2 fold change [6]: 0.032 | log2 fold change [7]: -0.064 | log2 fold change [8]: -0.089 | log2 fold change [9]: -0.019 | log2 fold change [10]: 0.026

GTF2H1 (UniProt P32780)
log2 fold change [1]: 0.013 | log2 fold change [2]: 0.014 | log2 fold change [3]: 0.014 | log2 fold change [4]: -0.021 | log2 fold change [5]: -0.028 | log2 fold change [6]: -0.028 | log2 fold change [7]: -0.042 | log2 fold change [8]: -0.075 | log2 fold change [9]: 0.018 | log2 fold change [10]: -0.012

GLUL (UniProt P15104)
log2 fold change [1]: -0.055 | log2 fold change [2]: 0.012 | log2 fold change [3]: -0.026 | log2 fold change [4]: -0.028 | log2 fold change [5]: -0.024 | log2 fold change [6]: 0.021 | log2 fold change [7]: 0.326 | log2 fold change [8]: -0.058 | log2 fold change [9]: -0.004 | log2 fold change [10]: 0.016

GIT1 (UniProt Q9Y2X7)
log2 fold change [1]: -0.073 | log2 fold change [2]: 0.028 | log2 fold change [3]: -0.008 | log2 fold change [4]: -0.044 | log2 fold change [5]: -0.043 | log2 fold change [6]: -0.007 | log2 fold change [7]: 0.132 | log2 fold change [8]: 0.046 | log2 fold change [9]: 0 | log2 fold change [10]: 0.012

HDHD5 (UniProt Q9BXW7)
Sequence of UniProt Q9BXW7 (Q9BXW7 whole entry, looked up): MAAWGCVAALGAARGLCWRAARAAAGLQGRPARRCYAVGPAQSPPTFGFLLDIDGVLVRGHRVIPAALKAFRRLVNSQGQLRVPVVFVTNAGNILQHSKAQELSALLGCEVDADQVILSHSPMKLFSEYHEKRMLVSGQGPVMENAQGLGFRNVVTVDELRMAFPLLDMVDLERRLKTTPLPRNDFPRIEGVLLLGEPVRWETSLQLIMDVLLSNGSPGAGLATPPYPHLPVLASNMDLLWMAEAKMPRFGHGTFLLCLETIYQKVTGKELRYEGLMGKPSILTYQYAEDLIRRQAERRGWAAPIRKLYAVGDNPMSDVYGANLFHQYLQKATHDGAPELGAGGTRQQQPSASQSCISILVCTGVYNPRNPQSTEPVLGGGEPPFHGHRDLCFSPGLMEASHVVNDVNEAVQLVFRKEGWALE
log2 fold change [1]: -0.033 | log2 fold change [2]: 0.043 | log2 fold change [3]: -0.137 | log2 fold change [4]: -0.076 | log2 fold change [5]: -0.02 | log2 fold change [6]: 0.01 | log2 fold change [7]: 0 | log2 fold change [8]: 0.011 | log2 fold change [9]: -0.06 | log2 fold change [10]: 0.05

HDAC3 (UniProt O15379)
log2 fold change [1]: 0.035 | log2 fold change [2]: 0.026 | log2 fold change [3]: -0.038 | log2 fold change [4]: -0.023 | log2 fold change [5]: -0.003 | log2 fold change [6]: 0.001 | log2 fold change [7]: 0.023 | log2 fold change [8]: 0.052 | log2 fold change [9]: -0.04 | log2 fold change [10]: -0.006

GNB1 (UniProt P62873)
log2 fold change [1]: -0.048 | log2 fold change [2]: 0.124 | log2 fold change [3]: -0.016 | log2 fold change [4]: -0.081 | log2 fold change [5]: 0.008 | log2 fold change [6]: -0.037 | log2 fold change [7]: -0.072 | log2 fold change [8]: 0.05 | log2 fold change [9]: -0.038 | log2 fold change [10]: -0.287 (active)

IMMT (UniProt Q16891)
Sequence of UniProt Q16891 (Q16891 whole entry, looked up): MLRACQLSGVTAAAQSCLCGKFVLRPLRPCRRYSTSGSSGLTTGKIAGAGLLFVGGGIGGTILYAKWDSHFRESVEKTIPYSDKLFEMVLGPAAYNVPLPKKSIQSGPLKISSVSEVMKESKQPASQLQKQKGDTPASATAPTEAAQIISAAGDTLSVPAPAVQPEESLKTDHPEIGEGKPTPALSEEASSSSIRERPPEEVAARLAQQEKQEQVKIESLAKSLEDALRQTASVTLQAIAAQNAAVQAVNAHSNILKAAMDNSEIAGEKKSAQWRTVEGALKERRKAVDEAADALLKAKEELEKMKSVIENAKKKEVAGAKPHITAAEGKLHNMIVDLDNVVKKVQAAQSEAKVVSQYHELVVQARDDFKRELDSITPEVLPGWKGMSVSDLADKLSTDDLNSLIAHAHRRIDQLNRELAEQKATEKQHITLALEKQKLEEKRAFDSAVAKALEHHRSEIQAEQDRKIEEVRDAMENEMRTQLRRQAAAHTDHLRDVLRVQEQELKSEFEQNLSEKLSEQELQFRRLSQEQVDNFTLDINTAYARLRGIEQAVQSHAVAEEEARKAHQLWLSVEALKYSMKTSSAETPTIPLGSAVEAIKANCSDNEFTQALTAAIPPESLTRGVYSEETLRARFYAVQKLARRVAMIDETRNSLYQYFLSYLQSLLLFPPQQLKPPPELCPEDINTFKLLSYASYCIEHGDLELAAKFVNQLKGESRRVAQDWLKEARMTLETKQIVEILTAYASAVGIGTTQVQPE
log2 fold change [1]: -0.016 | log2 fold change [2]: -0.006 | log2 fold change [3]: 0.004 | log2 fold change [4]: -0.046 | log2 fold change [5]: 0.015 | log2 fold change [6]: 0.015 | log2 fold change [7]: -0.005 | log2 fold change [8]: -0.212 (active) | log2 fold change [9]: 0.01 | log2 fold change [10]: -0.012

HDAC1 (UniProt Q13547)
Sequence of UniProt Q13547 (Q13547 whole entry, looked up): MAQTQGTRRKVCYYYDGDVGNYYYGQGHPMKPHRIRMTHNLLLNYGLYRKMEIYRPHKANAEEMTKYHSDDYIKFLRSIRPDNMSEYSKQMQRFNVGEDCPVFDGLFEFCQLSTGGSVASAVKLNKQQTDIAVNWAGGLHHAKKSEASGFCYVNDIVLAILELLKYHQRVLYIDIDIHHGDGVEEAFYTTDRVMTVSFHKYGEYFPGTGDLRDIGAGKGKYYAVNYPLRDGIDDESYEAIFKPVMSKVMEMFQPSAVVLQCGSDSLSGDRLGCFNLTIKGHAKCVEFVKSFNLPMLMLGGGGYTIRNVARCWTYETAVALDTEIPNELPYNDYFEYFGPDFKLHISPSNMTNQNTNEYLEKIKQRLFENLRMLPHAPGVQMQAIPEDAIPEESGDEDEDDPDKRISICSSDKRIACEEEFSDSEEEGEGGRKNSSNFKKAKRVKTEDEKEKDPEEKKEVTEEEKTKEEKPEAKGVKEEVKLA
log2 fold change [1]: 0.01 | log2 fold change [2]: 0.022 | log2 fold change [3]: -0.001 | log2 fold change [4]: -0.004 | log2 fold change [5]: -0.019 | log2 fold change [6]: 0.03 | log2 fold change [7]: -0.036 | log2 fold change [8]: -0.001 | log2 fold change [9]: 0.014 | log2 fold change [10]: -0.011

ISCA1 isoform 2 (UniProt Q9BUE6)
Sequence of UniProt Q9BUE6 (Q9BUE6 whole entry, looked up): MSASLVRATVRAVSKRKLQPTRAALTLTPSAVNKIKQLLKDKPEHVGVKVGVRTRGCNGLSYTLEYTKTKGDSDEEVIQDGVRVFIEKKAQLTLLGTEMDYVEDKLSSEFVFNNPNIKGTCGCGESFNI
log2 fold change [1]: 0.007 | log2 fold change [2]: -0.059 | log2 fold change [3]: 0.028 | log2 fold change [4]: 0.042 | log2 fold change [5]: 0.03 | log2 fold change [6]: -0.051 | log2 fold change [7]: 0.425 (active) | log2 fold change [8]: -0.21 | log2 fold change [9]: 0.028 | log2 fold change [10]: 0.021

ICAM2 (UniProt P13598)
log2 fold change [1]: -0.036 | log2 fold change [2]: 0.016 | log2 fold change [3]: 0.018 | log2 fold change [4]: 0.03 | log2 fold change [5]: 0.015 | log2 fold change [6]: -0.017 | log2 fold change [7]: 0.426 (active) | log2 fold change [8]: -0.031 | log2 fold change [9]: 0.004 | log2 fold change [10]: -0.035

IMPDH2 (UniProt H0Y4R1)
log2 fold change [1]: -0.047 | log2 fold change [2]: 0.114 | log2 fold change [3]: 0.134 | log2 fold change [4]: 0.195 | log2 fold change [5]: 0.001 | log2 fold change [6]: -0.1 | log2 fold change [7]: 0.059 | log2 fold change [8]: 0.129 | log2 fold change [9]: 0.043 | log2 fold change [10]: 0.116

HAUS7 isoform 2 (UniProt Q99871)
Sequence of UniProt Q99871 (Q99871 whole entry, looked up): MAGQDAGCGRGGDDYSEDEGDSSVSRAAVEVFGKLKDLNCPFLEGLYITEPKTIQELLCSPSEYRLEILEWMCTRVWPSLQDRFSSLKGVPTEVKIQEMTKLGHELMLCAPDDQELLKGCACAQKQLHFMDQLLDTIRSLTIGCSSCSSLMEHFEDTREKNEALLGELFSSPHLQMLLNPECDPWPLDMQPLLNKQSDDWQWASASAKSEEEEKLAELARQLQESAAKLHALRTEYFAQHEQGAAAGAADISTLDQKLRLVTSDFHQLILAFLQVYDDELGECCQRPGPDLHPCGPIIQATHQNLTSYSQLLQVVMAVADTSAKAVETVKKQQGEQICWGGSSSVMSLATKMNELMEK
log2 fold change [1]: -0.054 | log2 fold change [2]: 0.006 | log2 fold change [3]: 0.002 | log2 fold change [4]: 0.005 | log2 fold change [5]: -0.06 | log2 fold change [6]: -0.021 | log2 fold change [7]: 0.073 | log2 fold change [8]: -0.173 | log2 fold change [9]: 0.044 | log2 fold change [10]: -0.025

KARS1 (UniProt Q15046)
log2 fold change [1]: 0.003 | log2 fold change [2]: -0.002 | log2 fold change [3]: 0.002 | log2 fold change [4]: -0.072 | log2 fold change [5]: -0.026 | log2 fold change [6]: 0.024 | log2 fold change [7]: 0.046 | log2 fold change [8]: -0.052 | log2 fold change [9]: 0.004 | log2 fold change [10]: 0.004

IRF2BPL (UniProt Q9H1B7)
Sequence of UniProt Q9H1B7 (Q9H1B7 whole entry, looked up): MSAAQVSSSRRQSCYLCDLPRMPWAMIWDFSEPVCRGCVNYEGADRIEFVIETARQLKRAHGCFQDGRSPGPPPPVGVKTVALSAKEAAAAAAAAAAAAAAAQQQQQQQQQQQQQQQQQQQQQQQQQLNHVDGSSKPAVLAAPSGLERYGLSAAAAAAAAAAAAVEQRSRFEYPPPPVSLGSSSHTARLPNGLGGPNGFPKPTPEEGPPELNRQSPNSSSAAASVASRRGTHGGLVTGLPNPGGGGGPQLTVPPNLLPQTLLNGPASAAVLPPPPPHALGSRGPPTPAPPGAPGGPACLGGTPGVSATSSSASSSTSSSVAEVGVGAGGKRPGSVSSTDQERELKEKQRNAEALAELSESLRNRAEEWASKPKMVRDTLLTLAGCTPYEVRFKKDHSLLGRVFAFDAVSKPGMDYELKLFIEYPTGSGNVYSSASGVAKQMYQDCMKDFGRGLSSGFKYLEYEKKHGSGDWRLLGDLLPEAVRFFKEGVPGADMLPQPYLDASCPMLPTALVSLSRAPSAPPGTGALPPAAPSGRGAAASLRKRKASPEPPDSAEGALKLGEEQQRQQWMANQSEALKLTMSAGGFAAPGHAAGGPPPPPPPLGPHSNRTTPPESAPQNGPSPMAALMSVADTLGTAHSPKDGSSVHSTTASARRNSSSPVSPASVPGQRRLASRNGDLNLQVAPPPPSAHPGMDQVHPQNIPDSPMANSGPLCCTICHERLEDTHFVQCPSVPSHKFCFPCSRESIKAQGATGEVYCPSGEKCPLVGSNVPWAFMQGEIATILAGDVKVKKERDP
log2 fold change [1]: -0.039 | log2 fold change [2]: 0.026 | log2 fold change [3]: 0.024 | log2 fold change [4]: 0.04 | log2 fold change [5]: 0.001 | log2 fold change [6]: 0.022 | log2 fold change [7]: -0.195 | log2 fold change [8]: 0.111 | log2 fold change [9]: 0.025 | log2 fold change [10]: -0.005

KIAA0930 isoform 2 (UniProt Q6ICG6)
log2 fold change [1]: -0.118 | log2 fold change [2]: -0.009 | log2 fold change [3]: 0.002 | log2 fold change [4]: 0.162 | log2 fold change [5]: 0.14 | log2 fold change [6]: 0.159 | log2 fold change [7]: -0.078 | log2 fold change [8]: 0.028 | log2 fold change [9]: 0.098 | log2 fold change [10]: 0.075

HNRNPAB isoform 3 (UniProt Q99729)
log2 fold change [1]: 0.018 | log2 fold change [2]: -0.001 | log2 fold change [3]: -0.003 | log2 fold change [4]: 0.033 | log2 fold change [5]: 0.019 | log2 fold change [6]: 0.011 | log2 fold change [7]: -0.096 | log2 fold change [8]: -0.004 | log2 fold change [9]: 0.027 | log2 fold change [10]: -0.013

IGF2BP2 (UniProt Q9Y6M1)
log2 fold change [1]: 0.05 | log2 fold change [2]: 0.026 | log2 fold change [3]: -0.005 | log2 fold change [4]: -0.1 | log2 fold change [5]: -0.049 | log2 fold change [6]: 0.02 | log2 fold change [7]: -0.066 | log2 fold change [8]: 0.036 | log2 fold change [9]: 0.014 | log2 fold change [10]: 0.026

KCT2 (UniProt Q8NC54)
log2 fold change [1]: 0.046 | log2 fold change [2]: 0.023 | log2 fold change [3]: 0.127 | log2 fold change [4]: 0.054 | log2 fold change [5]: -0.001 | log2 fold change [6]: -0.038 | log2 fold change [7]: -0.374 (active) | log2 fold change [8]: 0.153 | log2 fold change [9]: 0.089 | log2 fold change [10]: 0.038

HACE1 (UniProt Q8IYU2)
log2 fold change [1]: 0.066 | log2 fold change [2]: 0.07 | log2 fold change [3]: 0.081 | log2 fold change [4]: 0.069 | log2 fold change [5]: -0.058 | log2 fold change [6]: 0.039 | log2 fold change [7]: -0.657 (active) | log2 fold change [8]: 0.252 | log2 fold change [9]: 0.025 | log2 fold change [10]: -0.154

IMPDH1 isoform 6 (UniProt P20839)
Sequence of UniProt P20839 (P20839 whole entry, looked up): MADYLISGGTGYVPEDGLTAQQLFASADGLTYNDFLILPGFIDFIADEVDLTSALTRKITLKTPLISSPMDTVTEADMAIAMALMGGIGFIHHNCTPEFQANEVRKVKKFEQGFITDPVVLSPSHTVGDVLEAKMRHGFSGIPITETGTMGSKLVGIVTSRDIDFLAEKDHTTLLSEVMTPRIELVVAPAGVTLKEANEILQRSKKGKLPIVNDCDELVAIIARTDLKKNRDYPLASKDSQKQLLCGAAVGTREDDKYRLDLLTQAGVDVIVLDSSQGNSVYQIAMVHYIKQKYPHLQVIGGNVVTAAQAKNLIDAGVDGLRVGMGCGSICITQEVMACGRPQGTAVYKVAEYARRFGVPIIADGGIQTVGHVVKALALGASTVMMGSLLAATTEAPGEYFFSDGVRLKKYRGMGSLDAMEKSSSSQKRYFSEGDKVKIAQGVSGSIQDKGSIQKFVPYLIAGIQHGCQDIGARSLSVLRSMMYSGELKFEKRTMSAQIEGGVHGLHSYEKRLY
log2 fold change [1]: -0.006 | log2 fold change [2]: -0.015 | log2 fold change [3]: -0.01 | log2 fold change [4]: 0.003 | log2 fold change [5]: -0.002 | log2 fold change [6]: -0.006 | log2 fold change [7]: -0.128 | log2 fold change [8]: 0.021 | log2 fold change [9]: 0.003 | log2 fold change [10]: -0.024

IGFBP4 (UniProt P22692)
Sequence of UniProt P22692 (P22692 whole entry, looked up): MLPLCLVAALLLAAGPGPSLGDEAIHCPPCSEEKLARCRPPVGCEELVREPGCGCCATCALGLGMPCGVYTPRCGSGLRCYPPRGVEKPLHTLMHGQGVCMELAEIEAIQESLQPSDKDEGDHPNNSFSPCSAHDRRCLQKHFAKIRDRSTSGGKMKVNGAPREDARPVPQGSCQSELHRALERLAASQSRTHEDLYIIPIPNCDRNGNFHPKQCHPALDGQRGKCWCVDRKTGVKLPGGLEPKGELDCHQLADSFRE
log2 fold change [2]: -0.171 | log2 fold change [3]: -0.281 | log2 fold change [5]: -0.002 | log2 fold change [6]: 0.04 | log2 fold change [7]: -0.063 | log2 fold change [8]: 0.009 | log2 fold change [9]: 0.016 | log2 fold change [10]: -0.028

GYPA, A0A2R8Y7F9
log2 fold change [3]: 0.066 | log2 fold change [7]: -0.812 | log2 fold change [8]: 0.25

GPLD1 (UniProt P80108)
log2 fold change [9]: 0.236 | log2 fold change [10]: -0.13

HAUS5 (UniProt O94927)
Sequence of UniProt O94927 (O94927 whole entry, looked up): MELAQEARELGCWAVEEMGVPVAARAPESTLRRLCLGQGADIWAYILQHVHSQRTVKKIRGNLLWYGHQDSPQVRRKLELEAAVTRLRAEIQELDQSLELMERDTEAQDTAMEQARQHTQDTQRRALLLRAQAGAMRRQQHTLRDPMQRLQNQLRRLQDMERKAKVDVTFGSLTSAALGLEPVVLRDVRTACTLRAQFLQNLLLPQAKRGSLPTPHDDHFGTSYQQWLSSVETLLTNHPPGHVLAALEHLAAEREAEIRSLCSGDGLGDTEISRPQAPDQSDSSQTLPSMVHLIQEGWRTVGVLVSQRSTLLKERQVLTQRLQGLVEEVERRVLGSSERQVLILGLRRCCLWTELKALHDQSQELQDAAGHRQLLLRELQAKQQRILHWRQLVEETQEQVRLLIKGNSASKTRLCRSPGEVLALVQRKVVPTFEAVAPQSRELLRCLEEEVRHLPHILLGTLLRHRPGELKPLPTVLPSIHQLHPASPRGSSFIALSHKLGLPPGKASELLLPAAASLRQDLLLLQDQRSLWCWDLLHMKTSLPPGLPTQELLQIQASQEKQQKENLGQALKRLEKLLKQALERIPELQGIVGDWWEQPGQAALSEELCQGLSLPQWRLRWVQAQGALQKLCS
log2 fold change [1]: 0.004 | log2 fold change [2]: 0.048 | log2 fold change [3]: -0.02 | log2 fold change [4]: -0.038 | log2 fold change [5]: -0.016 | log2 fold change [6]: 0.026 | log2 fold change [7]: 0.01 | log2 fold change [8]: -0.087 | log2 fold change [9]: -0.008 | log2 fold change [10]: 0.03

HOMER3 (UniProt Q9NSC5)
Sequence of UniProt Q9NSC5 (Q9NSC5 whole entry, looked up): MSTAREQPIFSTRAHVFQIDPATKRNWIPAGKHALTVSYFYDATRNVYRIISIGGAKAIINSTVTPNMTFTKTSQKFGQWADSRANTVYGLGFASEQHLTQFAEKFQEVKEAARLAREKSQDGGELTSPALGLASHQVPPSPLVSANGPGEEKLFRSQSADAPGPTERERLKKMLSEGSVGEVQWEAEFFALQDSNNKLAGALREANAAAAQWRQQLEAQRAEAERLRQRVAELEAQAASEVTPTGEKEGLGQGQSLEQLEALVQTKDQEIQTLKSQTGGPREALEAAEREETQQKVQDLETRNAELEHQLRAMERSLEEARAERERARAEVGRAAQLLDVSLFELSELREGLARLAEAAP
log2 fold change [2]: 0.123 | log2 fold change [3]: -0.129 | log2 fold change [5]: -0.011 | log2 fold change [7]: 0.037 | log2 fold change [8]: -0.071 | log2 fold change [10]: 0.028

IRS2 (UniProt Q9Y4H2)
log2 fold change [2]: 0.026 | log2 fold change [3]: -0.019 | log2 fold change [5]: -0.073 | log2 fold change [6]: 0.047 | log2 fold change [7]: -0.698 | log2 fold change [8]: 0.341 | log2 fold change [9]: 0.013 | log2 fold change [10]: -0.025
